Data taken from PubChem BioAssay AID1159580 (chemical genetic matrix, 2015).
“And” between values parts separate entries of the source, which are not always exact repeats. Equal values may be shown once. Out of some 5,500 compounds screened, about 2,000 (36%) were called active. Roughly 18% stayed inconclusive and do not appear here. Rule as the data show it: active = normalized growth mostly below about 0.91 (no sharp cut-off); inconclusive = no clear call, values can overlap the other calls; inactive = mostly above about 0.92. The list shows a part of the results.

Test: chemical genetic growth profiling, strain panel (AID 1159580);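 also: tested at 20 µM; growth read once vehicle control cultures reached saturation at 30 °C; 1 = growth at the plate median or of vehicle wells; lower values mean less growth of the strain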
Details: growth OD

Measured: normalized growth

CC(C)Cn1c(=O)n(C)c(=O)c2[nH]cnc21
inactive: S. cerevisiae deletion strains, locus YJR075W, strain HOC1, hits give low values 0.999 | S. cerevisiae deletion strains, locus YKL009W, strain mrt4, hits give low values 0.969 | S. cerevisiae deletion strains, locus YKL068W, hits give low values 0.991 | S. cerevisiae deletion strains, locus YKL085W, strain MDH1 (second series), hits give low values 0.983 | S. cerevisiae deletion strains, locus YKL085W, strain MDH1, hits give low values 0.983 | S. cerevisiae deletion strains, locus YKL160W, strain elf1, hits give low values 0.986 and 0.992 | S. cerevisiae deletion strains, locus YKL190W, strain CNB1, hits give low values 1.01 | S. cerevisiae deletion strains, locus YKR001C, strain vps1, hits give low values 0.967 | S. cerevisiae deletion strains, locus YKR026C, strain gcn3, hits give low values 0.985 and 1.01 | S. cerevisiae deletion strains, locus YKR091W, strain srl3, hits give low values 0.988 and 1 | S. cerevisiae deletion strains, locus YLL001W, strain dnm1, hits give low values 0.994 and 1.01 | S. cerevisiae deletion strains, locus YLL026W, hits give low values 0.999 and 1.01 | S. cerevisiae deletion strains, locus YLL041C, strain sdh2, hits give low values 0.997 and 1 | S. cerevisiae deletion strains, locus YLR027C, strain aat2, hits give low values 1 and 1.01 | S. cerevisiae deletion strains, locus YLR039C, strain RIC1, hits give low values 0.953 | S. cerevisiae deletion strains, locus YLR058C, strain SHM2, hits give low values 0.991 | S. cerevisiae deletion strains, locus YLR102C, strain apc9, hits give low values 0.99 | S. cerevisiae deletion strains, locus YLR113W, strain HOG1, hits give low values 1.01 and 0.985 | S. cerevisiae deletion strains, locus YLR221C, strain rsa3, hits give low values 1 and 1.04 | S. cerevisiae deletion strains, locus YLR258W, strain gsy2, hits give low values 0.988 and 1.02 | S. cerevisiae deletion strains, locus YLR262C, strain YPT6 (second series), hits give low values 1.01 and 0.998 | S. cerevisiae deletion strains, locus YLR262C, strain YPT6, hits give low values 0.966 | S. cerevisiae deletion strains, locus YLR268W, strain sec22, hits give low values 0.978 | S. cerevisiae deletion strains, locus YLR320W, strain mms22, hits give low values 1 and 1.04 | S. cerevisiae deletion strains, locus YLR330W, strain CHS5, hits give low values 0.991 | S. cerevisiae deletion strains, locus YLR342W, strain FKS1 (second series), hits give low values 0.953 | S. cerevisiae deletion strains, locus YLR342W, strain FKS1, hits give low values 1 and 1.01 | S. cerevisiae deletion strains, locus YLR357W, strain rsc2, hits give low values 1.03 and 1 | S. cerevisiae deletion strains, locus YLR370C, strain arc18, hits give low values 1 and 1.03 | S. cerevisiae deletion strains, locus YLR371W, strain rom2, hits give low values 0.982 | S. cerevisiae deletion strains, locus YLR384C, strain iki3, hits give low values 0.985 and 1.01 | S. cerevisiae deletion strains, locus YLR418C, strain cdc73, hits give low values 1.02 | S. cerevisiae deletion strains, locus YML016C, strain PPZ1, hits give low values 0.988 | S. cerevisiae deletion strains, locus YML032C, strain rad52, hits give low values 0.973 | S. cerevisiae deletion strains, locus YML120C, strain ndi1, hits give low values 1.01 and 0.981 | S. cerevisiae deletion strains, locus YML124C, strain tub3, hits give low values 0.981 | S. cerevisiae deletion strains, locus YMR058W, strain fet3, hits give low values 1.01 and 1.03 | S. cerevisiae deletion strains, locus YMR078C, strain ctf18, hits give low values 0.98 | S. cerevisiae deletion strains, locus YMR125W, strain sto1, hits give low values 0.998 and 0.978 | S. cerevisiae deletion strains, locus YMR129W, hits give low values 0.994 and 1 | S. cerevisiae deletion strains, locus YMR205C, strain PFK2, hits give low values 0.991 and 0.986 | S. cerevisiae deletion strains, locus YMR223W, strain ubp8, hits give low values 0.973 | S. cerevisiae deletion strains, locus YMR231W, strain pep5, hits give low values 1 and 1.01 | S. cerevisiae deletion strains, locus YMR263W, strain SAP30, hits give low values 1.01 | S. cerevisiae deletion strains, locus YMR307W, strain GAS1, hits give low values 0.924 | S. cerevisiae deletion strains, locus YNL067W, strain RPL9B, hits give low values 0.999 | S. cerevisiae deletion strains, locus YNL071W, strain lat1, hits give low values 1.02 and 1 | S. cerevisiae deletion strains, locus YNL128W, strain TEP1, hits give low values 1.01 | S. cerevisiae deletion strains, locus YNL153C, strain GIM3, hits give low values 1.02 | S. cerevisiae deletion strains, locus YNL175C, strain NOP13, hits give low values 0.999 | S. cerevisiae deletion strains, locus YNL183C, strain NPR1, hits give low values 0.928 and 0.909 | S. cerevisiae deletion strains, locus YNL197C, strain WHI3, hits give low values 0.986 | S. cerevisiae deletion strains, locus YNL209W, strain ssb2, hits give low values 1.02 and 0.995 | S. cerevisiae deletion strains, locus YNL224C, strain SQS1, hits give low values 0.998 | S. cerevisiae deletion strains, locus YNL233W, strain BNI4, hits give low values 0.998 | S. cerevisiae deletion strains, locus YNL248C, strain rpa49, hits give low values 0.996 and 1.06 | S. cerevisiae deletion strains, locus YNL250W, strain rad50, hits give low values 0.98 | S. cerevisiae deletion strains, locus YNL271C, strain bni1, hits give low values 0.999 | S. cerevisiae deletion strains, locus YNL298W, strain CLA4, hits give low values 0.983 | S. cerevisiae deletion strains, locus YNL307C, strain MCK1, hits give low values 0.976 | S. cerevisiae deletion strains, locus YNL322C, strain KRE1 (second series), hits give low values 0.996 and 0.988 | S. cerevisiae deletion strains, locus YNL322C, strain KRE1, hits give low values 0.993 and 0.979 | S. cerevisiae deletion strains, locus YNR049C, strain mso1, hits give low values 0.992 and 1.01 | S. cerevisiae deletion strains, locus YNR052C, strain pop2, hits give low values 0.989 | S. cerevisiae deletion strains, locus YOL006C, strain TOP1, hits give low values 0.998 | S. cerevisiae deletion strains, locus YOL012C, strain htz1 2.1 | S. cerevisiae deletion strains, locus YOL147C, strain pex11, hits give low values 0.985 | S. cerevisiae deletion strains, locus YOR001W, strain rrp6, hits give low values 1.01 and 1.05 | S. cerevisiae deletion strains, locus YOR061W, strain CKA2, hits give low values 0.993 | S. cerevisiae deletion strains, locus YOR069W, strain VPS5, hits give low values 0.987 | S. cerevisiae deletion strains, locus YOR070C, strain gyp1, hits give low values 1 and 1.01 | S. cerevisiae deletion strains, locus YOR080W, strain dia2, hits give low values 1.01 | S. cerevisiae deletion strains, locus YOR083W, strain WHI5 (second series), hits give low values 0.998 | S. cerevisiae deletion strains, locus YOR083W, strain WHI5, hits give low values 0.958 and 0.992 | S. cerevisiae deletion strains, locus YOR106W, strain vam3, hits give low values 1 and 0.973 | S. cerevisiae deletion strains, locus YOR136W, strain idh2, hits give low values 0.981 | S. cerevisiae deletion strains, locus YOR144C, strain elg1, hits give low values 0.987 | S. cerevisiae deletion strains, locus YOR184W, strain ser1, hits give low values 0.96 | S. cerevisiae deletion strains, locus YOR231W, strain MKK1, hits give low values 1.01 and 0.96 | S. cerevisiae deletion strains, locus YOR265W, strain rbl2, hits give low values 1 | S. cerevisiae deletion strains, locus YOR270C, strain vph1, hits give low values 0.997 and 1.08 | S. cerevisiae deletion strains, locus YOR290C, strain snf2, hits give low values 0.994 and 0.97 | S. cerevisiae deletion strains, locus YOR316C, strain cot1, hits give low values 0.993 | S. cerevisiae deletion strains, locus YPL051W, strain arl3, hits give low values 0.997 and 1.02 | S. cerevisiae deletion strains, locus YPL055C, strain LGE1, hits give low values 1.03 | S. cerevisiae deletion strains, locus YPL078C, strain atp4, hits give low values 1 and 0.993 | S. cerevisiae deletion strains, locus YPL106C, strain sse1, hits give low values 0.998 and 1.02 | S. cerevisiae deletion strains, locus YPL240C, strain hsp82, hits give low values 1 and 1.01 | S. cerevisiae deletion strains, locus YPL241C, strain CIN2, hits give low values 0.992 | S. cerevisiae deletion strains, locus YPL256C, strain CLN2, hits give low values 0.993 and 0.947 | S. cerevisiae deletion strains, locus YPR119W, strain clb2, hits give low values 0.993 | S. cerevisiae deletion strains, locus YPR141C, strain kar3, hits give low values 0.975 | S. cerevisiae deletion strains, locus YPR163C, strain tif3, hits give low values 0.998 | S. cerevisiae deletion strains, locus YPR167C, strain met16, hits give low values 0.988 | S. cerevisiae deletion strains, strain wtn01, hits give low values 0.988 | S. cerevisiae strains, strain wild type, hits give low values 0.995
